Screening results deposited in PubChem BioAssay by Broad Institute.
An excerpt weighted towards active compounds, which were near 1.1% of everything screened.
N-glyco inh: N-linked glycosylation inhibition; reporter increase, % at 12.5 µM; D54 ERlucT glycosylation luciferase reporter, 24 h; percent of 100 nM tunicamycin response; 360,000 tested, 0.23% active;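 active means mean luciferase reporter signal, scaled so untreated is 0 and the glycosylation-blocking control 100, at or above a set limit in every replicate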;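 further: luciferase carries N-glycosylation sites so blocking glycosylation raises the light; 0% = median of neutral control wells and 100% = median of 100 nM tunicamycin wells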
HDAC3 inhib: inhibitors of human histone deacetylase 3. 320,000 tested, 0.15% active. recombinant HDAC3, fluorogenic peptide/trypsin coupled, fluorescence. AID 2718. inhibition, % at 8.3 µM. O15379; in the data active means inhibition above about 26%, passing the limit was not always enough
Target sequence (O15379 whole entry, looked up): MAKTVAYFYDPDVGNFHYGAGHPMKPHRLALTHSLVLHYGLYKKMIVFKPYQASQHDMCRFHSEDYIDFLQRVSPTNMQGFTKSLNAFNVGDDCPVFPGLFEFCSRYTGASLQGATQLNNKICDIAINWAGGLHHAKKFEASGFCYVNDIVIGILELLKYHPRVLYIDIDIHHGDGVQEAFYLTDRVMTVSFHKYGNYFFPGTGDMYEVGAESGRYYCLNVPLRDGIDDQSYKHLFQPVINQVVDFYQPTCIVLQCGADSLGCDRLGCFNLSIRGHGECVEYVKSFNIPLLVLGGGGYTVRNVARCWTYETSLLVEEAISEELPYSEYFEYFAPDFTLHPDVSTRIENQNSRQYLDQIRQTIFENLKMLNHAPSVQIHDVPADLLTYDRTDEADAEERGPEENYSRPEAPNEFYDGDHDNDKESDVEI
NSD2 HMT inh: NSD2 (human) methyltransferase inhibition; AID 743445; NSD2 peptide methylation, AlphaScreen, 120 min; 310,000 tested, 0.54% active; inhibition, % at 12.5 µM; in the data active means inhibition above about 50%
Casp6 inh: caspase-6 (human) enzyme inhibition; P55212; purified caspase-6, Z-VEID-R110 cleavage fluorescence; inhibition, % at 12.5 µM; 350,000 tested, 0.53% active;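 active means mean inhibition across replicates at least about 35%, with every replicate also reaching that limit, limit read from the data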;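 further: 0% = median of neutral control wells and 100% = no fluorescence left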
Target sequence (P55212 24-179 limits assumed): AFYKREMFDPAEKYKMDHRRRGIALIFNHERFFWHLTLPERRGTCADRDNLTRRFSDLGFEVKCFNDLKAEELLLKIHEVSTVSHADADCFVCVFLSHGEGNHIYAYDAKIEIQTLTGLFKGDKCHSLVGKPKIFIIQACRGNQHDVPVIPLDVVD
Target sequence (P55212 194-293 limits assumed): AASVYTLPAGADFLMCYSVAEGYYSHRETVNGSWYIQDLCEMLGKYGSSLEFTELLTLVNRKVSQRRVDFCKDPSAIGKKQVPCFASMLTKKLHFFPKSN
Keap1 Nrf2 FP: inhibitors of human Keap1-Nrf2 protein-protein interaction. Keap1 Kelch-Nrf2 peptide fluorescence polarization, 1536-well. inhibition, % at 9.4 µM. 340,000 tested, 0.15% active; in the data active means inhibition above about 12%;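 further: human Keap1 Kelch domain with fluorescein labeled Nrf2 9mer peptide probe; 0% = neutral control wells and 100% = peptide positive control; higher means more block of Keap1 binding to Nrf2 peptide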
LANA DNA inh: KSHV C-LANA DNA binding inhibition; 340,000 tested, 0.078% active; MBP-C-LANA/FAM-LBS DNA binding, fluorescence polarization; inhibition, % at 9 µM;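 active means highest replicate inhibition at or above 60% at 9 µM, even if other replicates fall short; inactive means all replicates below 60% inhibition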;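 further: 0% = neutral control wells and 100% = 4 µM acridine orange control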
Alpha artifact: interferes with AlphaScreen signal, flagging NSD2 false positives; AlphaScreen artifact counterscreen, preloaded methylated H4 peptide; 1,500 tested, 9.4% active; AID 1053174; AC35, µM (highest dose often 10 µM), for inactives: top-dose activity change, negative = signal loss; shares compounds with NSD2 HMT inh; call rule not given here
Numbers without * were called inactive; ? = inconclusive; / = no result shown; + = active, no number.

SMILES | N-glyco inh | HDAC3 inhib | NSD2 HMT inh | Casp6 inh | Keap1 Nrf2 FP | LANA DNA inh | Alpha artifact
O=C(O)c1ccccc1NS(=O)(=O)c1ccc2ccccc2c1 | 0.8 | -2.6 | 52.1* | 8.5 | -2.9 | 1.7 | -1.4%
CCNC1=C(Cl)C(=O)c2ccccc2C1=O | -7.4 | -2.1 | 30.0 | / | -4.0 | -4.0 | /
CCOc1ccccc1C=C1SC(=S)N(CC)C1=O | 0.6 | / | -5.6 | -2.1 | -5.5 | -2.6 | /
COc1cc(NC(C)CCCN)c2ncccc2c1Oc1ccccc1 (stereo unspecified) | -4.1 | / | 63.2* | / | -6.9 | 0.8 | -1.1%
COc1cc(/C=C(\C#N)c2nc3ccc(C)cc3[nH]2)c([N+](=O)[O-])cc1OC | 1.8 | 2.0 | 0.2 | / | 2.7 | -2.9 | /
CCCCNC(=O)c1ccc2c(SCC(=O)O)c3c(nc2c1)CCCC3 | 2.2 | / | 1.6 | / | -4.8 | 2.5 | /
O=C1NN(c2ccc(Cl)cc2)C(=O)/C1=C\c1ccc(-c2cccc(C(=O)O)c2)o1 | 1.2 | / | 53.8* | 73.3* | -5.6 | 19.4 | -12.1%
CCNC(=O)N1c2ccc(OCC)cc2C(C)=CC1(C)C | 5.5 | ? | 10.2 | / | 1.3 | -8.4 | /
C[C@H](O)C#Cc1ccc2c(c1)O[C@H](CN(C)C(=O)C1CC1)[C@@H](C)CN([C@@H](C)CO)S2(=O)=O | / | / | / | 1.1 | / | / | /
CCOc1ccc(NS(=O)(=O)c2ccc(N)cc2)cc1 | -0.2 | -7.8 | / | / | -3.5 | 1.3 | /
CN1c2ccccc2N(C)C1(C)c1ccccc1 | 0.9 | 7.2 | 54.1* | 25.8 | 5.3 | 10.5 | -17.2%
Cc1cccc(C(=O)NCC(c2ccco2)N2CCc3ccccc32)c1 (stereo unspecified) | -1.1 | -2.2 | 2.9 | 11.4 | -3.0 | 1.8 | /
O=C(NC1(O)C(=O)c2ccccc2C1=O)c1ccccc1 | -1.6 | 1.3 | 109.6* | / | -12.3 | 3.0 | 3.1%
CN1C2=CC=CC=CC2=[N+](C)C12C=CC(=[N+]([O-])[O-])C=C2[N+](=O)[O-] (stereo unspecified) | -1.0 | 1.4 | 3.9 | 0.6 | -2.1 | 0.0 | /
Cc1ccc(O)c(NC(=O)c2cc3nc4c(c(C(F)(F)F)n3n2)CCc2ccccc2-4)c1 | 0.6 | -1.8 | 69.8* | / | 1.1 | 1.5 | -3.8%
CCN(CC)S(=O)(=O)c1cccc(-c2nnc(SCCCC(=O)c3ccc(F)cc3)o2)c1 | -4.8 | 1.1 | 126.6* | / | 0.7 | -0.2 | -1.2%
CC1CCN(C(=O)COC(=O)c2ccc(Br)o2)CC1 | 2.6 | 0.2 | -10.1 | -2.6 | 2.6 | -0.7 | /
COc1cccc(-c2ccc([C@@H]3[C@H](CO)N4C(=O)CN(C(=O)C5CCC5)C[C@@H]34)cc2)c1 | / | / | / | 1.5 | / | / | /
Cc1ccccc1-c1ccc2c(c1)O[C@H](CN(C)Cc1ccc(C(=O)O)cc1)[C@H](C)CN([C@H](C)CO)S2(=O)=O | / | / | / | 6.9 | / | / | /
COc1ccc(/C=N/NC(=O)c2nn(-c3ccccc3)c(=O)c3c(N)scc23)cc1 | 5.2 | -0.3 | 100.3* | / | 3.4 | 2.6 | -10.0%
Cc1ccc(Cn2c(SCC(=O)N3CC(=O)Nc4ccccc43)nc3ccccc3c2=O)cc1 | -2.2 | 9.2 | 60.5* | -0.7 | -2.9 | -0.1 | -0.6%
CCCCOc1ccc(-c2ncc(N)cn2)cc1 | -0.3 | -5.6 | 59.9* | 1.4 | -0.4 | -2.3 | -1.9%
O=C(NCc1ccccc1)[C@@H]1[C@@H](CO)[C@@H]2Cn3c(cccc3=O)[C@H]1N2C(=O)Cc1ccccn1 | / | / | / | 1.3 | / | / | /
COc1cc(C(=O)NC2CCCc3ccccc32)cc(OC)c1OC (stereo unspecified) | 9.1 | -11.7 | 102.2* | 1.7 | -0.6 | 0.3 | -4.4%
C[C@H]1CN([C@@H](C)CO)C(=O)c2cc(NC(=O)CCCN(C)C)ccc2O[C@@H]1CN(C)S(=O)(=O)c1ccc(Cl)cc1 | / | / | / | -0.2 | / | / | /
SMILES | N-glyco inh | HDAC3 inhib | NSD2 HMT inh | Casp6 inh | Keap1 Nrf2 FP | LANA DNA inh | Alpha artifact
O=C(c1cnccn1)N1CC[C@@H]2[C@@H](CO)Nc3ccc(-c4ccccc4F)cc3[C@@H]21 | / | / | / | -0.9 | / | / | /
CC(C)NC(=O)N(C)C[C@@H]1Oc2c(NC(=O)Nc3ccc(F)cc3)cccc2C(=O)N([C@@H](C)CO)C[C@@H]1C | / | / | / | -1.0 | / | / | /
O=C1CCN(Cc2ccccc2)N1 | 3.2 | -5.4 | 85.9* | 1.1 | -8.7 | 1.4 | 0.6%
C[C@H]1CN([C@@H](C)CO)C(=O)c2cc(NC(=O)CCC(F)(F)F)ccc2O[C@H]1CN(C)S(=O)(=O)c1ccccc1 | / | / | / | 2.0 | / | / | /
Cc1ccc(C2=NC(=O)/C(=C/c3cc(O)c(O)c(Br)c3)S2)cc1 | 5.4 | / | 119.6* | 78.9* | 1.9 | 1.6 | 8.21µM*
Oc1cccc(NC(=S)N=Nc2c(O)[nH]c3ccc(Br)cc23)c1 | -0.1 | -9.0 | 67.4* | 9.2 | 6.6 | 0.1 | -11.1%
COc1ccc2ccccc2c1-c1c(OC)ccc2ccccc12 | / | / | / | -2.4 | / | / | /
N#Cc1cc(-c2ccccc2)cnc1Sc1ccc(Cl)cc1 | -2.2 | -9.0 | 112.1* | / | 2.0 | 0.1 | 6.6%
O=C(CCCN1C(=O)/C(=C\c2cccs2)SC1=S)Nc1cccc(C(=O)O)c1 | -1.0 | 2.8 | 14.1 | -1.3 | -2.0 | 1.7 | /
O=C(C[C@H]1CC[C@@H]2[C@H](COC[C@@H](O)CN2S(=O)(=O)c2ccc(F)cc2)O1)NCC1CC1 | / | / | / | -0.4 | / | / | /
Cc1ccc(S(=O)(=O)Nc2ccc3c(c2)CC(=O)N([C@H](C)CO)C[C@H](C)[C@H](CN(C)C(=O)Nc2ccc4c(c2)OCO4)O3)cc1 | / | / | / | -0.1 | / | / | /
C/C(CC(=O)Nc1ccc2ccccc2c1)=N\NC(=O)c1ccc(O)c(O)c1 | -0.3 | 1.9 | 111.5* | 30.3 | 0.0 | 10.9 | -13.9%
CS(=O)(=O)c1ccc2c(c1)sc1nc(=O)c(/C=C3/C=CC(=O)C(O)=C3)c(N)n12 | -3.7 | 7.0 | 118.6* | 29.2 | -0.4 | 1.8 | 7.09µM*
Cc1ccc(S(=O)(=O)N(C)C[C@@H]2Oc3ccc(NS(=O)(=O)c4ccc(Cl)cc4)cc3C(=O)N([C@H](C)CO)C[C@H]2C)cc1 | / | / | / | -1.8 | / | / | /
COc1ccc2cc(/C=C/C(=O)c3ccco3)c(Cl)nc2c1 | / | -29.0 | / | / | / | / | /
COc1ccc2c(c1)Cc1sc(NC(=O)c3ccccc3)nc1-2 | 0.7 | 4.7 | 127.8* | / | -4.9 | 0.9 | -4.9%
COc1cc(/C=C(\C#N)c2nc3ccc(C)cc3[nH]2)cc([N+](=O)[O-])c1O | 4.3 | / | 61.2* | 16.2 | 0.0 | 2.5 | -17.2%
COc1ccc(Cn2c(=O)[nH]c3cc(C(=O)NC4CCN(Cc5ccccc5)CC4)ccc32)cc1 | -7.5 | 3.8 | 27.6 | 2.9 | -1.8 | -2.0 | /
CC(C)(C)c1cc(OC(=O)C2CCCC2)ccc1O | -4.3 | 16.8 | 2.7 | 4.3 | 4.6 | 0.1 | /
C[C@@H]1CN([C@@H](C)CO)C(=O)Cc2cc(NS(C)(=O)=O)ccc2O[C@@H]1CN(C)S(=O)(=O)c1ccccc1 | / | / | / | -0.6 | / | / | /
CCOc1ccc(-c2nnc(SCc3nc4ccccc4[nH]3)n2N)cc1 | -0.9 | 7.0 | 71.9* | / | -3.5 | -1.6 | -3.7%
CNC(=O)C[C@@H]1CC[C@H]2[C@H](COc3ccc(NS(=O)(=O)c4ccccc4C)cc3C(=O)N2C)O1 | / | / | / | 7.2 | / | / | /
O=S(=O)(c1ccc(F)cc1)N1C[C@H]2[C@@H](c3ccccc31)[C@@H](CO)N2Cc1ccccc1Cl | / | / | / | 0.7 | / | / | /
COc1ccc2c(c1)Cc1sc(NC(=O)c3cccs3)nc1-2 | -2.4 | 0.6 | 78.2* | / | -1.5 | -0.6 | -1.7%
